# Laboratory results: the supplement of paper PMC8728848
# Shown is part of a subset that was picked to be rich in the strongest signals.
# Key:
# Test in all cases: glycan array binding signal (z-score within array); higher = stronger binding
# Settings in all cases: glycan notation: IUPAC condensed, linker removed
# [1] = target: Fuc(a1-2)Gal(b1-3)GalNAc(a1-3)[Fuc(a1-2)]Gal(b1-4)GlcNAc
# Procedure, shortened: (§1)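 The Consortium for Functional Glycomics database supplied 3228 glycan arrays, of which those lacking an available protein sequence were dropped. The binding signal, a within-array Z-score, was averaged across arrays of the same protein sequence and across linkers. Negative scores can be read as non-binding.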
# [2] = target: Fuc(a1-2)Gal(b1-4)GlcNAc(b1-2)[Fuc(a1-2)Gal(b1-4)GlcNAc(b1-4)]Man(a1-3)[Fuc(a1-2)Gal(b1-4)GlcNAc(b1-2)Man(a1-6)]Man(b1-4)GlcNAc(b1-4)GlcNAc
# Procedure, shortened: as §1
# [3] = target: Fuc(a1-2)Gal6S(b1-3)GlcNAc6S
# Procedure, shortened: as §1
# [4] = target: Fuc(a1-2)[Gal(a1-3)]Gal(b1-4)[Fuc(a1-3)]GlcNAc(b1-3)GalNAc
# Procedure, shortened: as §1
# [5] = target: Fuc(a1-2)[GalNAc(a1-3)]Gal(b1-4)[Fuc(a1-3)]GlcNAc(b1-3)GalNAc
# Procedure, shortened: as §1
# [6] = target: Fuc(a1-3)[Gal(b1-4)]GlcNAc(b1-4)Gal(b1-4)[Fuc(a1-3)]GlcNAc
# Procedure, shortened: as §1
# Gal(a1-2)Gal = target: Gal(a1-2)Gal
# Procedure, shortened: as §1
# Gal(a1-3)Gal(b1-3)GlcNAc = target: Gal(a1-3)Gal(b1-3)GlcNAc
# Procedure, shortened: as §1
# [7] = target: Gal(a1-4)Gal(b1-3)GlcNAc(b1-2)Man(a1-3)[Gal(a1-4)Gal(b1-3)GlcNAc(b1-2)Man(a1-6)]Man(b1-4)GlcNAc(b1-4)GlcNAc
# Procedure, shortened: as §1
# [8] = target: Gal(b1-3)GalNAc(a1-3)[Fuc(a1-2)]Gal(b1-4)GlcNAc
# Procedure, shortened: as §1
# [9] = target: Gal(b1-3)GalNAc(b1-4)Gal(b1-4)Glc
# Procedure, shortened: as §1
# [10] = target: Gal(b1-3)GlcNAc(b1-3)Gal(b1-4)GlcNAc(b1-3)Gal(b1-4)GlcNAc(b1-2)[Gal(b1-3)GlcNAc(b1-3)Gal(b1-4)GlcNAc(b1-3)Gal(b1-4)GlcNAc(b1-6)]Man(a1-6)[Gal(b1-3)GlcNAc(b1-3)Gal(b1-4)GlcNAc(b1-3)Gal(b1-4)GlcNAc(b1-2)Man(a1-3)]Man(b1-4)GlcNAc(b1-4)[Fuc(a1-6)]GlcNAc
# Procedure, shortened: as §1
# [11] = target: Gal(b1-4)GlcNAc(b1-3)Gal(b1-4)GlcNAc(b1-2)Man(a1-3)[Gal(b1-4)GlcNAc(b1-3)Gal(b1-4)GlcNAc(b1-2)Man(a1-6)]Man(b1-4)GlcNAc(b1-4)GlcNAc
# Procedure, shortened: as §1
# [12] = target: Gal(b1-4)GlcNAc(b1-3)Gal(b1-4)GlcNAc(b1-3)Gal(b1-4)GlcNAc(b1-3)Gal(b1-4)GlcNAc(b1-3)Gal(b1-4)GlcNAc(b1-2)[Gal(b1-4)GlcNAc(b1-3)Gal(b1-4)GlcNAc(b1-3)Gal(b1-4)GlcNAc(b1-3)Gal(b1-4)GlcNAc(b1-3)Gal(b1-4)GlcNAc(b1-6)]Man(a1-6)[Gal(b1-4)GlcNAc(b1-3)Gal(b1-4)GlcNAc(b1-3)Gal(b1-4)GlcNAc(b1-3)Gal(b1-4)GlcNAc(b1-3)Gal(b1-4)GlcNAc(b1-2)Man(a1-3)]Man(b1-4)GlcNAc(b1-4)[Fuc(a1-6)]GlcNAc
# Procedure, shortened: as §1
# [13] = target: Gal(b1-4)GlcNAc(b1-6)Gal(b1-4)GlcNAc
# Procedure, shortened: as §1
# Gal3S(b1-4)GlcNAc = target: Gal3S(b1-4)GlcNAc
# Procedure, shortened: as §1
# Gal3S6S(b1-4)GlcNAc6S = target: Gal3S6S(b1-4)GlcNAc6S
# Procedure, shortened: as §1
# Gal4S(b1-4)GlcNAc = target: Gal4S(b1-4)GlcNAc
# Procedure, shortened: as §1
# Gal6P(b1-4)GlcNAc = target: Gal6P(b1-4)GlcNAc
# Procedure, shortened: as §1
# Gal6S(b1-3)GlcNAc6S = target: Gal6S(b1-3)GlcNAc6S
# Procedure, shortened: as §1
# Gal6S(b1-4)GlcNAc6S = target: Gal6S(b1-4)GlcNAc6S
# Procedure, shortened: as §1
# [14] = target: GalNAc(b1-4)GlcNAc(b1-2)Man
# Procedure, shortened: as §1
# [15] = target: GalNAc3S(b1-4)[Fuc(a1-3)]GlcNAc
# Procedure, shortened: as §1
# GalNAc4S6S(b1-4)GlcNAc = target: GalNAc4S6S(b1-4)GlcNAc
# Procedure, shortened: as §1
# [16] = target: Glc(a1-6)Glc(a1-6)Glc(a1-6)Glc
# Procedure, shortened: as §1
# Glc(b1-6)Glc = target: Glc(b1-6)Glc
# Procedure, shortened: as §1
# [17] = target: GlcNAc(a1-4)Gal(b1-4)GalNAc
# Procedure, shortened: as §1
# [18] = target: GlcNAc(b1-2)Gal(b1-3)GalNAc
# Procedure, shortened: as §1
# [19] = target: GlcNAc(b1-3)Gal(b1-4)GlcNAc(b1-2)[GlcNAc(b1-3)Gal(b1-4)GlcNAc(b1-6)]Man(a1-6)[GlcNAc(b1-3)Gal(b1-4)GlcNAc(b1-2)Man(a1-3)]Man(b1-4)GlcNAc(b1-4)GlcNAc
# Procedure, shortened: as §1
# [20] = target: GlcNAc(b1-3)Gal(b1-4)GlcNAc(b1-3)Gal(b1-4)GlcNAc(b1-2)[GlcNAc(b1-3)Gal(b1-4)GlcNAc(b1-3)Gal(b1-4)GlcNAc(b1-6)]Man(a1-6)[GlcNAc(b1-3)Gal(b1-4)GlcNAc(b1-3)Gal(b1-4)GlcNAc(b1-2)Man(a1-3)]Man(b1-4)GlcNAc(b1-4)[Fuc(a1-6)]GlcNAc
# Procedure, shortened: as §1
# [21] = target: GlcNAc(b1-4)GlcNAc(b1-4)GlcNAc
# Procedure, shortened: as §1
# [22] = target: Neu5Ac(a2-3)Gal(b1-3)GlcNAc(b1-2)Man(a1-3)[Neu5Ac(a2-3)Gal(b1-3)GlcNAc(b1-2)Man(a1-6)]Man(b1-4)GlcNAc(b1-4)GlcNAc
# Procedure, shortened: as §1
# [23] = target: Neu5Ac(a2-3)Gal(b1-3)GlcNAc(b1-3)Gal(b1-3)GlcNAc
# Procedure, shortened: as §1
# [24] = target: Neu5Ac(a2-3)Gal(b1-3)GlcNAc(b1-3)GalNAc
# Procedure, shortened: as §1
# [25] = target: Neu5Ac(a2-3)Gal(b1-4)GlcNAc(b1-3)Gal
# Procedure, shortened: as §1
# [26] = target: Neu5Ac(a2-3)Gal(b1-4)GlcNAc(b1-3)Gal(b1-4)GlcNAc(b1-6)[Gal(b1-3)]GalNAc
# Procedure, shortened: as §1
# [27] = target: Neu5Ac(a2-3)Gal(b1-4)GlcNAc6S
# Procedure, shortened: as §1
# Neu5Ac(a2-6)Gal = target: Neu5Ac(a2-6)Gal
# Procedure, shortened: as §1
# [28] = target: Neu5Ac(a2-6)Gal(b1-4)GlcNAc(b1-2)Man(a1-3)[GlcNAc(b1-4)][Neu5Ac(a2-6)Gal(b1-4)GlcNAc(b1-2)Man(a1-6)]Man(b1-4)GlcNAc(b1-4)GlcNAc
# Procedure, shortened: as §1
# [29] = target: Neu5Ac(a2-6)Gal(b1-4)GlcNAc(b1-3)Gal(b1-4)[Fuc(a1-3)]GlcNAc(b1-3)Gal(b1-4)[Fuc(a1-3)]GlcNAc
# Procedure, shortened: as §1
# [30] = target: Neu5Ac(a2-6)GalNAc(b1-4)GlcNAc6S
# Procedure, shortened: as §1
# [31] = target: Neu5Ac(a2-8)Neu5Ac(a2-8)Neu5Ac(a2-3)Gal(b1-4)Glc
# Procedure, shortened: as §1
# [32] = target: Neu5Gc(a2-3)Gal(b1-3)[Fuc(a1-4)]GlcNAc
# Procedure, shortened: as §1
binder,measurement,setting,value
"MFG-E8 (Mus musculus), P21956 (protein) MQVSRVLAALCGMLLCASGLFAASGDFCDSSLCLNGGTCLTGQDNDIYCLCPEGFTGLVCNETERGPCSPNPCYNDAKCLVTLDTQRGDIFTEYICQCPVGYSGIHCETETNYYNLDGEYMFTTAVPNTAVPTPAPTPDLSNNLASRCSTQLGMEGGAIADSQISASSVYMGFMGLQRWGPELARLYRTGIVNAWTASNYDSKPWIQVNLLRKMRVSGVMTQGASRAGRAEYLKTFKVAYSLDGRKFEFIQDESGGDKEFLGNLDNNSLKVNMFNPTLEAQYIKLYPVSCHRGCTLRFELLGCELHGCSEPLGLKNNTIPDSQMSASSSYKTWNLRAFGWYPHLGRLDNQGKINAWTAQSNSAKEWLQVDLGTQRQVTGIITQGARDFGHIQYVASYKVAHSDDGVQWTVYEEQGSSKVFQGNLDNNSHKKNIFEKPFMARYVRVLPVSWHNRITLRLELLGC",glycan array binding signal (z-score),[1],0.179
same,glycan array binding signal (z-score),[2],0.01
same,glycan array binding signal (z-score),[3],8.57
same,glycan array binding signal (z-score),[4],2.33
same,glycan array binding signal (z-score),[5],1.65
same,glycan array binding signal (z-score),[6],-0.206
same,glycan array binding signal (z-score),Gal(a1-2)Gal,0.39
same,glycan array binding signal (z-score),Gal(a1-3)Gal(b1-3)GlcNAc,-0.404
same,glycan array binding signal (z-score),[7],-0.165
same,glycan array binding signal (z-score),[8],-0.266
same,glycan array binding signal (z-score),[9],-0.553
same,glycan array binding signal (z-score),[10],0.221
same,glycan array binding signal (z-score),[11],2.48
same,glycan array binding signal (z-score),[12],-0.342
same,glycan array binding signal (z-score),[13],-0.115
same,glycan array binding signal (z-score),Gal3S(b1-4)GlcNAc,-0.46
same,glycan array binding signal (z-score),Gal3S6S(b1-4)GlcNAc6S,2.81
same,glycan array binding signal (z-score),Gal4S(b1-4)GlcNAc,-0.4
same,glycan array binding signal (z-score),Gal6P(b1-4)GlcNAc,1.22
same,glycan array binding signal (z-score),Gal6S(b1-3)GlcNAc6S,3.04
same,glycan array binding signal (z-score),Gal6S(b1-4)GlcNAc6S,2.98
same,glycan array binding signal (z-score),[14],-0.038
same,glycan array binding signal (z-score),[15],0.832
same,glycan array binding signal (z-score),GalNAc4S6S(b1-4)GlcNAc,9.76
same,glycan array binding signal (z-score),[16],-0.038
same,glycan array binding signal (z-score),Glc(b1-6)Glc,2.4
same,glycan array binding signal (z-score),[17],5.5
same,glycan array binding signal (z-score),[18],0.853
same,glycan array binding signal (z-score),[19],-0.881
same,glycan array binding signal (z-score),[20],-0.08
same,glycan array binding signal (z-score),[21],-0.582
same,glycan array binding signal (z-score),[22],-0.096
same,glycan array binding signal (z-score),[23],-1.04
same,glycan array binding signal (z-score),[24],0.592
same,glycan array binding signal (z-score),[25],0.469
same,glycan array binding signal (z-score),[26],-0.309
same,glycan array binding signal (z-score),[27],-0.285
same,glycan array binding signal (z-score),Neu5Ac(a2-6)Gal,0.316
same,glycan array binding signal (z-score),[28],0.277
same,glycan array binding signal (z-score),[29],-0.437
same,glycan array binding signal (z-score),[30],3.05
same,glycan array binding signal (z-score),[31],-0.889
same,glycan array binding signal (z-score),[32],2.55
